Screens (PubChem)
ZTA counter – counter-screen for EBNA-1 inhibitors: inhibitors of Epstein-Barr virus ZTA. P03206. ZTA-DNA binding, fluorescence polarization. inhibition, % at 11 µM. 320,000 compounds, 0.15% hits. AID 2234; in the data active = inhibition above about 33%
Target sequence (P03206 whole entry, looked up): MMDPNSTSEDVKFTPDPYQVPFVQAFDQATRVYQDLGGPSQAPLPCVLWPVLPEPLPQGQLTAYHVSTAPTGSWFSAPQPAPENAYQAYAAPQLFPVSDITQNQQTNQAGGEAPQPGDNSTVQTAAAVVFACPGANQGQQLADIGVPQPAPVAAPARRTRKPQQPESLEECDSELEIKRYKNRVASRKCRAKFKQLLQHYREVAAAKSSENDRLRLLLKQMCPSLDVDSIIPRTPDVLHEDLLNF
dFosB activator – mouse delta FosB homodimer activation. P13346. purified delta FosB, TAMRA-CDK5 oligo fluorescence polarization; percent of positive-control signal above neutral wells. activation, % at 25 µM. 340,000 compounds, 0.99% hits. AID 493131;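 active = mean activation above about 17%, with every replicate also reaching it, limit read from the data, passing the limit was not always enough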
Rpn11 block – Rpn11 (human) deubiquitinase inhibition; human 26S proteasome, Ub4-pepOG fluorescence polarization; 20S core pre-blocked with epoxomicin; 360,000 compounds, 0.59% hits; AID 588493; inhibition, % at 20 µM; O00487;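 active = inhibition at 20 µM, scaled to each plate's controls, above about 33%, limit read from the data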
Target sequence (O00487 whole entry, looked up): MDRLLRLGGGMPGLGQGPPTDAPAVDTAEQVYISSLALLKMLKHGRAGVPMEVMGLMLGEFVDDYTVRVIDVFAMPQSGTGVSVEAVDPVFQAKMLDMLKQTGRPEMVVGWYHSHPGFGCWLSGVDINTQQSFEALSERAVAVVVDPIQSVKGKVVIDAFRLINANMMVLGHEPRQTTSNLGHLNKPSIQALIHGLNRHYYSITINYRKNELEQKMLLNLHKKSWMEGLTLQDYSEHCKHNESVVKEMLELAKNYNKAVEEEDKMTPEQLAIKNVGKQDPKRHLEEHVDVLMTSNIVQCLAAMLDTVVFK
EBNA-1 inhibitor – blocks EBNA-1 binding to DNA; EBNA-1 DNA binding, fluorescence polarization; AID 1950; 300,000 compounds, 0.34% hits; inhibition, % at 14.8 µM; in the data active = inhibition above about 28%
NR3A LBD binder – modulates the human NR3A ligand-binding domain; NR3A LBD differential scanning fluorimetry, Tm shift; 0% = protein alone, 100% = glycine-bound protein; Tm shift relative to glycine control, % at 25 µM; 340,000 compounds, 2.5% hits;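 active = melting temperature shift of at least 10% of the positive control shift, at one fixed dose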
TPT1 inhibitor – inhibitors of Candida albicans tRNA 2'-phosphotransferase TPT1; recombinant caTPT1, FP RNA substrate dephosphorylation; 300,000 compounds, 0.81% hits; inhibition, % at 5 µM;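 active = inhibition above the mean of all tested compounds plus 3 SD, set per screening campaign, cut at about 24% in these data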;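 also: plate controls were DMSO alone for no effect and ferristatin control at 100 nM for full effect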
An asterisk follows results filed as active; . = no result shown. An excerpt weighted towards active compounds, which were near 4.5% of everything screened.

SMILES	ZTA counter	dFosB activator	Rpn11 block	EBNA-1 inhibitor	NR3A LBD binder	TPT1 inhibitor
O=C(NCCc1nc(-c2ccccc2)no1)c1ccco1	3	-16	4	-1	-2	-1
COc1ccc(NC(=O)c2ccc(F)cc2)cc1S(=O)(=O)Nc1cc(C)ccc1Br	-21	1	8	-3	21*	-1
CC(C)(C=O)C1=CC(=O)c2ccccc2C1=O	-3	-4	0	-2	11*	-1
CCC(C)N1CCN(S(=O)(=O)c2ccc(NC(C)=O)cc2)CC1 (stereo unspecified)	-2	-1	-2	4	-1	1
CCN(CC)CC(=O)Nc1c(C)cc(C)cc1C	.	.	.	.	10*	.
COc1ccc(C(=O)OCC(=O)c2c[nH]c3ccccc23)cc1OC	5	-8	7	.	1	.
Cc1cc(NC(=O)/C=C/c2ccc(Cl)cc2)no1	-1	0	5	8	-2	2
COc1ccc(C2C(C#N)=C(N)N(c3ccccc3)C3=C2C(=O)CCC3)cc1Cn1cc([N+](=O)[O-])cn1 (stereo unspecified)	23	-3	5	2	-6	9
CN(c1ccc(C(=O)Nc2ccccc2C(=O)N2CCCC2)cc1)S(C)(=O)=O	-17	4	-2	-1	15*	-3
O=C(CSc1ncccn1)N1CCCc2ccccc21	0	5	-1	-11	1	2
COc1ccc(C2=NOC(C(=O)Nc3ccc4c(c3)OCCO4)C2)cc1OC (stereo unspecified)	13	-2	-11	5	-2	-1
O=[N+]([O-])c1cccc2ccc(/C=C/c3ccc(F)cc3)nc12	-15	-1	-7	0	24*	-3
O=C(Cc1ccccc1Cl)N1CCN(c2ncccn2)CC1	-2	-1	-3	-19	12*	2
O=S(=O)(Nc1ccccc1Cl)c1ccc(NS(=O)(=O)c2cccs2)cc1	-6	-5	-4	3	-9	-2
CSc1ncccc1C(=O)OCC(=O)c1cccs1	0	-7	5	-6	2	-2
Cc1ccc(S(=O)(=O)N2CCN(C(=O)[C@H](Cc3ccccc3)NC(=O)c3ccco3)CC2)cc1	.	-14	1	.	0	.
Cc1cc(C)c2c(c1)/C(=N/NC(=S)Nc1ccc(F)cc1)CCC2	17	31*	6	-5	-4	-6
C/C(=N\N=C(/N)SC1CC(=O)N(c2ccccc2)C1=O)c1cccs1 (stereo unspecified)	-1	1	-9	3	-2	-1
O=C(N/N=C/c1cccc([N+](=O)[O-])c1)c1cc(-c2ccc3c4c(cccc24)CC3)n[nH]1	5	3	-6	-9	18*	1
Cc1cc(C)c2c(n1)sc1c(O)cc(=O)[nH]c12	1	-5	15	-6	-3	2
COc1ccc(-c2csc(NCCc3nc4cc(C(=O)NCCCO)ccc4n3Cc3ccc(C)cc3)n2)cc1	6	2	18	10	-10	6
Cc1cc(C)nc(NS(=O)(=O)c2ccc(NC(=O)c3snnc3C)cc2)n1	-5	-2	-4	-8	5	-2
Cc1cccc(NC(=O)COC(=O)CCc2c[nH]c3ccccc23)c1C	-9	2	-4	.	-1	.
Cc1nc(C(=O)N2CCOCC2)sc1C1(C)CC(c2ccccc2)=NO1 (stereo unspecified)	-1	9	12	-10	14*	1
Cc1cccnc1NC(=O)c1csnn1	15	0	4	0	10*	-5
SMILES	ZTA counter	dFosB activator	Rpn11 block	EBNA-1 inhibitor	NR3A LBD binder	TPT1 inhibitor
O=C(NCc1ccc(Cl)cc1)c1ccc(-c2ccccc2C(F)(F)F)o1	9	-1	5	2	438*	2
CC(C)C(c1nnnn1Cc1ccc2c(c1)OCO2)N1CCN(c2ccccc2)CC1 (stereo unspecified)	7	-2	2	-15	13*	1
CCOC(=O)Nc1cccc(Nc2ccccc2)c1	-10	-4	11	5	27*	-1
Cc1ccc2[nH]c(=O)c(CN(CC3CCCO3)C(=S)NCc3ccco3)cc2c1 (stereo unspecified)	12	-9	-7	3	13*	1
COC(=O)c1nn(-c2ccccc2)c(Cl)c1/C=N/OCc1ccc(Cl)cc1Cl	-1	-5	-1	5	12*	0
COc1cc(C(=O)OCC(=O)Nc2cc(C)on2)ccc1OCc1ccccc1Cl	-8	16	-4	-3	8	-2
CCN(CC(=O)Nc1ccc(NC(C)=O)cc1)C(=O)c1ccccc1CCc1ccccc1	-19	-3	0	-5	-6	-3
COc1cccc(/C=C/C(=O)Nc2ccc(C(=O)Nc3cccc(S(N)(=O)=O)c3)cc2)c1OC	9	-12	3	-4	39*	1
COC(=O)c1ccc(NC(=S)NCC2CC2)cc1	-9	0	-6	-4	-1	0
CCC1CCCCN1C(=O)CCC(=O)Nc1nnc(C(F)(F)F)s1 (stereo unspecified)	4	0	-1	-15	1	-1
Clc1ccc(-n2ncc3c(NCc4ccco4)ncnc32)cc1	-2	-14	7	4	-3	-1
O=[N+]([O-])c1cccc(/C=N/Nc2cc(Cl)nc(-c3ccccc3)n2)c1	0	1	-4	4	28*	0
COc1ccc(/C=C/C(=O)Nc2ccc(C(N)=O)cc2)cc1OC	1	.	-1	-11	15*	1
COc1ccc(CC(=O)Nc2cccc(SC)c2)cc1	-4	2	4	7	16*	-2
CCOc1ccc(N=Nc2ccc(O)c3ncccc23)cc1	.	-7	23	.	-2	.
S=C(NCCC(c1ccccc1)c1ccccc1)Nc1ccc(Cl)cc1	-5	-4	-1	-8	15*	-4
COC(=O)[C@H](CC(C)C)NC(=O)Cn1cnc2c(OCc3ccccc3)ncnc21	.	-4	0	.	97*	.
C=CCOc1ccc(/C=N/NC(=O)CN2CCCCC2)cc1OC	-10	-4	-1	14	1	1
O=C1Nc2ccccc2/C1=C/C(=O)c1cccs1	-6	-13	-2	4	0	-7
CSC1=NC=C(C#N)C2=NC(c3c(Cl)cccc3Cl)NN12 (stereo unspecified)	.	.	18	.	.	.
